Assay [1] has as its target Catechol O-methyltransferase (Homo sapiens) (UniProt P21964). The experiment in a line: Confirmatory Screen for Target Class Profiling of Small Molecule Inhibitors of Methyltransferases (AID 1745852; calls by dose curve; also: potency is read from the fitted curve at half-maximal effect; as to activity change, negative = inhibition: % is scaled to controls: 0 for no effect and ±100 for the full control effect). To be noted: MTase-Glo luminescence, SAH detection, recombinant enzyme; measured here: COMT max response; stronger effect = lower value.
The target of assay [2] is Guanidinoacetate N-methyltransferase (Homo sapiens) (UniProt Q14353). The assay is described as above. To be noted: MTase-Glo luminescence, SAH detection, recombinant enzyme; activity change, negative = inhibition: at 57.3 µM (top of the series) unless noted; series mostly up to 57.3 µM.
For assay [3], the target named is Nicotinamide N-methyltransferase (Homo sapiens) (UniProt P40261). The description is as above. To be noted: MTase-Glo luminescence, SAH detection, recombinant enzyme; measured here: NNMT max response; stronger effect = lower value.
The target of assay [4] is Phenylethanolamine N-methyltransferase (Homo sapiens) (UniProt P11086). The assay is described as above. To be noted: MTase-Glo luminescence, SAH detection, recombinant enzyme; measured here: PNMT max response; stronger effect = lower value.
The target in assay [5] is Glutathione peroxidase 1 (Homo sapiens) (UniProt P07203). Put plainly: Primary qHTS Assay for Inhibitors of Recombinant Selenoprotein Glutathione Peroxidase 1 (GPX1) (AID 1845191). Also: nearly all actives have a fitted effect of over 65% in size. To be noted: recombinant GPX1, GR-coupled NADPH fluorescence, 15 min; series mostly up to 48.8 µM. The method in brief: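 Recombinant GPX1 (10 nM final) was preincubated with compound for 30 min at room temperature, then reacted with 1 mM GSH, 0.5 mM CHP, 0.5 mM NADPH and 100 nM glutathione reductase; NADPH fluorescence (340/450 nm) was read at 0 and 15 min.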
(In qHTS, concentration-response curves come from the screen itself.)

Assay [6] concerns the target Phospholipid hydroperoxide glutathione peroxidase GPX4 (Homo sapiens) (UniProt P36969). Put plainly: Primary qHTS Assay for Inhibitors of Recombinant Selenoprotein Glutathione Peroxidase 4 (GPX4) (AID 1845192). Also: nearly all actives have a fitted effect of over 65% in size. Also: potency is read from the fitted curve at half-maximal effect. As to activity change, negative = inhibition: % is scaled to controls: 0 for no effect and ±100 for the full control effect. To be noted: recombinant GPX4, GR-coupled NADPH fluorescence, 15 min; series mostly up to 50 µM. An outline of the steps:
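GR-coupled readout: 100 nM GR, 1 mM GSH, 0.5 mM NADPH; NADPH fluorescence (ex 340/em 450 nm) read at t=0 and after 15 min RT. GPX4 200 nM, preincubated 30 min with compound; substrate 0.5 mM CHP.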

The target of assay [7] is Luciferin 4-monooxygenase (Photinus pyralis) (UniProt P08659). Put plainly: Primary firefly luciferase (FLuc) qHTS assay for identification of artifact compounds. (AID 1845220). Also: nearly all actives have a fitted effect of over 60% in size.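 As to activity change, negative = inhibition: plate controls were DMSO vehicle for no effect and no enzyme for full effect.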 To be noted: purified firefly luciferase, luminescence, 5 min; series mostly up to 54.1 µM. An outline of the steps: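 Reaction readout was CCD-imaged luminescence, taken 5 min after adding 10 nM purified firefly enzyme to compound-treated wells holding 10 uM luciferin and ATP in pH 7.6 buffer.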

A short description of assay [8]: Primary fluorescence-based thiol-reactive (MSTI) qHTS assay for identification of artifact compounds. (AID 1845221). Also: nearly all actives have a fitted effect of over 65% in size. Also: potency is read from the fitted curve at half-maximal effect. To be noted: MSTI thiol-reactivity probe, 1 h; series mostly up to 53.8 µM. The method in brief:
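MSTI probe at 4 uM final in 2% DMSO/PBS pH 7.4; compounds, 1 h at room temperature in dark. Fluorescence Ex/Em 525/598 nm, normalised to Acetyl-MSTI and MSTI, fitted to 4-parameter Hill.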

Assay [9] concerns Nanoluciferase (engineered Oplophorus gracilirostris luciferase). The experiment in a line: Primary Nanoluciferase (NLuc) qHTS assay for identification of artifact compounds. (AID 1845222).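 Also: 0% = DMSO and -100% = no enzyme.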 To be noted: NLuc-conditioned medium, Nano-Glo luminescence, 5 min; series mostly up to 54.1 µM. The method in brief: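 Concentration-response data were obtained by luminescence after 5 min with Nano-Glo substrate at 1:100. The enzyme was diluted S16 NLuc-expressing cell medium, preincubated with compound for 15 min at RT. Curves were fitted with a 4-parameter Hill model.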

Assay [10] can be described thus: Primary redox qHTS assay for identification of artifact compounds. (AID 1845223).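 Also: 0% = DMSO and 100% = reference compound.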 To be noted: Amplex Red/HRP redox cycling with DTT, fluorescence; series mostly up to 53.8 µM. The method in brief:
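Amplex Red (25 uM) and HRP (250 mU/mL) in HBSS, with compounds for 15 min, then 250 uM DTT for 30 min, room temperature, dark. Fluorescence 525/598 nm read; normalized to DMSO and 10 uM DA3003; Hill fit.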

Values joined by “and” are separate entries in the source; they are usually repeats but may differ in a detail not shown here. Identical values can stand only once. Inconclusive results are not listed. Some structures have more than one record in an assay (separate samples or runs), and their calls can disagree. Active and inactive are the calls of the source. Unless noted, calls follow the shape of the dose curve; as a rule, active = well fitted curve in the direction sought with a large enough effect; inconclusive = small, poorly fitted or top-dose-only effect, or another doubt; inactive = no such curve, though single readings can be large; an effect the other way counts as inactive or inconclusive.

Nicotinamide N-methyltransferase (Homo sapiens), sequence (P40261 whole entry, looked up): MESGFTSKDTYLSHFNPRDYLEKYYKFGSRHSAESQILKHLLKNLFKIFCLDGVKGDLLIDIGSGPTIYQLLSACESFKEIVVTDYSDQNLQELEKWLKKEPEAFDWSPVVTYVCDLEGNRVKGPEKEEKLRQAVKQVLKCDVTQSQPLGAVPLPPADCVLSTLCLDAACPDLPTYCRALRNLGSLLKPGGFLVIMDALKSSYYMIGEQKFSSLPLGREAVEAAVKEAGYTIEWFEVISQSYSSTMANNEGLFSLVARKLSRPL
Phenylethanolamine N-methyltransferase (Homo sapiens), sequence (P11086 whole entry, looked up): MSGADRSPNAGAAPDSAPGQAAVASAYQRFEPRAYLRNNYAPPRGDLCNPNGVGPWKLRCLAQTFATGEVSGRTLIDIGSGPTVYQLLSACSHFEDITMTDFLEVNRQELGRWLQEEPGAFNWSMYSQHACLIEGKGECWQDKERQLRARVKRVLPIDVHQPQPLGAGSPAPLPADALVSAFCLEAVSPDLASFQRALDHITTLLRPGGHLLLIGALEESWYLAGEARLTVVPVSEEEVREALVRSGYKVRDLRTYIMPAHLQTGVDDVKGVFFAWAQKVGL
Catechol O-methyltransferase (Homo sapiens), sequence (P21964 whole entry, looked up): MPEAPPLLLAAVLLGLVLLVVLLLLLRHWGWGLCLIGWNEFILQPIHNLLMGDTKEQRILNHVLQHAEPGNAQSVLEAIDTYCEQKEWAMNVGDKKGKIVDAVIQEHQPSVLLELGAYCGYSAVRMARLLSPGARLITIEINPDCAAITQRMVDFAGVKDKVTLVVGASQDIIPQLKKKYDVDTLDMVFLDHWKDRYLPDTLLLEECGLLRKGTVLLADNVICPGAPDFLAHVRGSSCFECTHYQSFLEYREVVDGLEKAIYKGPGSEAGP
Phospholipid hydroperoxide glutathione peroxidase GPX4 (Homo sapiens), sequence (P36969 whole entry, looked up): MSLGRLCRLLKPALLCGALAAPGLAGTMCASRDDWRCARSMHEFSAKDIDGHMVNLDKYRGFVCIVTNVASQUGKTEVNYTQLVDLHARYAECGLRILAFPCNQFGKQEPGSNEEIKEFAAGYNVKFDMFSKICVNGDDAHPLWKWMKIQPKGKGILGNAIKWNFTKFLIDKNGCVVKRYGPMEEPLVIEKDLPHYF
Glutathione peroxidase 1 (Homo sapiens), sequence (P07203 whole entry, looked up): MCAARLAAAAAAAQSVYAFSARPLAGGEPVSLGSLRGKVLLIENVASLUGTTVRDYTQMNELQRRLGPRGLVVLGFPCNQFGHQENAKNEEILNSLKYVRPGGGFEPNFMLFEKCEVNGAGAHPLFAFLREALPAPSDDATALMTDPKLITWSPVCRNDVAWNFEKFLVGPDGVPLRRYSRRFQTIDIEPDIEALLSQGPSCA

`NCC(CNc1nc(Nc2cccc(NC(=O)N3CCCC3)c2)ncc1I)C(=O)c1cccs1` (centres undefined): the activity in [1] is -3.81%; in assay [3] it was -36.6%; in assay [4] it was -13.7%. For the same molecule, in assay [2], the activity change, negative = inhibition stood at 0%. The Potency entry in assay [5], in assay [6], in assay [7], in assay [8], in assay [9] and in [10] was “inactive” in each case.

As for `C=C1C(OC2OC(CO)C(O)C(O)C2O)CC2C(C)(C)C(O)CCC2(C)C1CC/C(C)=C\COC(=O)CC(=O)O` (centres undefined), the activity in [1] is -58.5%; in assay [3], 0%; in [4], 2.99%. Besides, the activity change, negative = inhibition in [2] is 0% [at 19.1 µM]. Moreover, the Potency entry in assay [5], in assay [6], in assay [7], in assay [8] and in [9] was “inactive” in each case.

With `Cc1[nH]c(/C=C2\C(=O)Nc3ccc(S(=O)(=O)N(C)c4cccc(Cl)c4)cc32)c(C)c1C(=O)N1CCN(C)CC1`, the activity in assay [1] is -10.8%; in assay [3] it was -49.1%; in [4] it was -9.35%. Also, in assay [2], the activity change, negative = inhibition was -2.8%. Moreover, the Potency entry in assay [5], in [6] and in assay [7] was “inactive” in each case.

Regarding `CCOC(=O)N1CCC(CN(Cc2ccc(Cl)cc2)Cc2ccc([N+](=O)[O-])s2)C1` (centres undefined), the values for the activity in assay [1], in assay [3] and in [4] were -21.2%, -5.08% and -5.01%, respectively. Besides, the activity change, negative = inhibition in [2] is 1.91%. For the same molecule, the Potency entry in assay [5], in [6], in assay [7] and in assay [9] was “inactive” in each case. In addition, the Potency in [8] is 13.4 µM (active).

As for `COC(=O)CC1OC(C)C2=C(O)c3c(O)cccc3C(=O)C23OC13` (centres undefined), the values for the activity in assay [1], in [3] and in [4] were -4.94%, -0.835% and -0.505%, respectively. In addition, the activity change, negative = inhibition in assay [2] was -3.96%. The Potency result in [5], in assay [6], in assay [7] and in [9] was “inactive” throughout. Further, in [8], the Potency is 3.29 µM (active).

Regarding `Cc1cc(NC(=O)c2cccc(NC(=O)/C=C/CN(C)C)c2)ccc1Nc1nccc(-c2cccnc2)n1`, the activity in [1] was -3.09%; in assay [3], -3.09%; in assay [4] it was -2.64%. Besides, the activity change, negative = inhibition in assay [2] turned out to be 1.37%. The Potency entry in [5], in [6], in assay [7] and in assay [8] was “inactive” in each case.

For the molecule `CC1(C)CC[C@]2(C(=O)O[C@@H]3O[C@H](CO)[C@@H](O)[C@H](O)[C@H]3O)CC[C@]3(C)C(=CCC4[C@@]5(C)CC[C@H](O[C@@H]6O[C@H](C(=O)O)[C@H](O)[C@H](O)[C@H]6O)C(C)(C)C5CC[C@]43C)[C@@H]2C1` (some centres undefined), the activity in assay [1] is -55%; in [3], -9.04%; in [4], -2.05%. For the same molecule, the activity change, negative = inhibition in assay [2] is -1.02% [at 19.1 µM]. Besides, the Potency result in assay [5], in [6], in assay [7], in [8] and in assay [9] was “inactive” each time.

`CC(C)(C)Sc1c(CC(C)(C)C(=O)O)n(Cc2ccc(Cl)cc2)c2ccc(OCc3ccc4ccccc4n3)cc12`: the results for the activity in assay [1], in assay [3] and in assay [4] were 1.57%, -17.1% and -5.18%, respectively. Also, the Potency result in assay [2], in assay [5], in [7], in assay [8], in assay [9] and in [10] was “inactive” throughout. Moreover, the Potency result in assay [6] was “inactive and 8.06 µM (active)”.

Regarding `O=S1(=O)CCN(Cc2cc(NCC3CCOCC3)c3[nH]c(-c4ccccc4)cc3c2)CC1`, the results for the activity in assay [1], in [3] and in assay [4] were -4.1%, -6.86% and -4.93%, respectively. The activity change, negative = inhibition in [2] was -1.81%. The Potency result in [5], in assay [6], in [7] and in assay [9] was “inactive” each time. Further, the Potency in [8] was 1.19 µM (active).

`CN(C)CC1CCn2c(c(C3=C(c4cn(C)c5ccccc45)C(=O)NC3=O)c3ccccc32)C1` (centres undefined): the activity is -13.6% in assay [1], -44.5% in assay [3] and -10.7% in assay [4]. The activity change, negative = inhibition in assay [2] is -2.82%. Also, the Potency entry in [5], in [6], in assay [7] and in assay [8] was “inactive” throughout.

As for `Cc1c[nH]c2ncnc(N3CCC(CN)(C(=O)Nc4cccc(OC(=O)N(C)C)c4)CC3)c12`, the values for the activity in assay [1], in assay [3] and in assay [4] were -12.7%, -59.8% and -19.2%, respectively. Moreover, in assay [2], the activity change, negative = inhibition is -4.87% [at 114 µM]. In addition, the Potency result in assay [5], in assay [6], in [7], in [8] and in assay [9] was “inactive” each time.

In the case of `C[C@]12CC[C@@H]3c4ccc(O)c(O)c4CC[C@H]3[C@@H]1CCC2=O`, the results for the activity in assay [1], in assay [3] and in assay [4] were -61.7%, -14.2% and -20.6%, respectively. Further, the activity change, negative = inhibition in [2] is -3.15%. The Potency entry in assay [5], in assay [6], in assay [7] and in assay [9] was “inactive” throughout. For the same molecule, the Potency in assay [8] is 0.947 µM (active).

Consider `Cn1cc(-c2ccc(F)c(C(F)(F)F)c2)nc1C1CCN(c2ncnc3[nH]ncc23)CC1`, for which the activity in [1] is 2.12%; in assay [3] it was -37.5%; in assay [4], -1.21%. Moreover, the activity change, negative = inhibition in assay [2] came to 1.12% [at 9.47 µM]. In addition, the Potency entry in assay [5], in assay [6], in assay [7], in [8], in assay [9] and in assay [10] was “inactive” in each case.

On to `C[C@H](Nc1cc2c(-c3ccc4c(c3)OCO4)noc2cn1)c1ccccc1`, for which the activity in [1] was -8.55%; in [3] it was -7.23%; in assay [4] it was -13.9%. For the same molecule, the activity change, negative = inhibition in assay [2] was -10.4%. Also, the Potency entry in assay [5], in assay [6], in assay [7], in assay [8], in [9] and in assay [10] was “inactive” in each case.

As for `COc1ccc(NC(=O)c2ccc(-c3ccc(C(=N)N)cc3C)cc2)cc1N1CCN(C)CC1`, the activity in assay [1] was -5.44%; in assay [3], -3.54%; in assay [4], -6.51%. Further, in [2], the activity change, negative = inhibition was 2.76%. For the same molecule, the Potency entry in assay [5], in assay [6], in assay [7], in assay [8] and in [9] was “inactive” each time.

Take `CC(C)C[C@H](C(=O)O)c1cc(-c2ccc(C(F)(F)F)cc2)cc(-c2ccc(C(F)(F)F)cc2)c1`: the activity in [1] was -6.76%; in assay [3], -40.6%; in [4], -16.1%. For the same molecule, the Potency in assay [2] is 48.2 µM (active). Besides, the Potency result in assay [5], in assay [6], in [7], in assay [8], in [9] and in [10] was “inactive” throughout.

Regarding `N#Cc1ccc(COC[C@H]2O[C@@H](n3c(NCc4ccc(Cl)c(Cl)c4)nc4c(N)ncnc43)[C@H](O)[C@@H]2O)cc1`, the values for the activity in assay [1], in assay [3] and in assay [4] were -4.68%, -79.6% and -74.2%, respectively. For the same molecule, the Potency in assay [2] is 23.5 µM (active). Also, the Potency entry in assay [5], in assay [6], in assay [7], in assay [8], in [9] and in [10] was “inactive” in each case.

With `CCC(=O)N1CCOc2c(cc(-c3ccc(OC)c(OC)c3)cc2OC[C@H]2CCCN(C)C2)C1`, the results for the activity in assay [1], in [3] and in assay [4] were -13.1%, -10.5% and -9.1%, respectively. For the same molecule, the activity change, negative = inhibition in [2] is -8.77%. The Potency result in [5], in assay [6], in assay [7], in assay [8] and in [9] was “inactive” throughout.

Source of the values: PubChem BioAssay (NCATS).
